# Screens deposited in PubChem BioAssay by The Scripps Research Institute Molecular Screening Center.
# MITF primary: blocks human microphthalmia-associated transcription factor; O75030; AlphaScreen MITF homodimerization, bead proximity signal; inhibition, % at 2.6 µM; 0.91% of 650,000 active; in the data active means inhibition above about 50%
# GPR151 activ: activators of human GPR151; Q8TDV0; PathHunter beta-arrestin GPR151 cells, luminescence; activation, % at 11.2 µM; 1% of 650,000 active; AID 1508602; in the data active means activation above about 4.9%
# FBW7 activator: human FBW7 E3 ligase activation, primary screen. AID 1259310. 0.13% of 650,000 active. Q969H0. normalized activity (activation), % at 26.1 µM. AlphaScreen FBW7–phospho-cyclin E peptide binding, activator screen; in the data active means normalized activity above about 1.9%;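 further: purified mutant Fbw7 with reduced substrate affinity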
# Target sequence (Q969H0 whole entry, looked up): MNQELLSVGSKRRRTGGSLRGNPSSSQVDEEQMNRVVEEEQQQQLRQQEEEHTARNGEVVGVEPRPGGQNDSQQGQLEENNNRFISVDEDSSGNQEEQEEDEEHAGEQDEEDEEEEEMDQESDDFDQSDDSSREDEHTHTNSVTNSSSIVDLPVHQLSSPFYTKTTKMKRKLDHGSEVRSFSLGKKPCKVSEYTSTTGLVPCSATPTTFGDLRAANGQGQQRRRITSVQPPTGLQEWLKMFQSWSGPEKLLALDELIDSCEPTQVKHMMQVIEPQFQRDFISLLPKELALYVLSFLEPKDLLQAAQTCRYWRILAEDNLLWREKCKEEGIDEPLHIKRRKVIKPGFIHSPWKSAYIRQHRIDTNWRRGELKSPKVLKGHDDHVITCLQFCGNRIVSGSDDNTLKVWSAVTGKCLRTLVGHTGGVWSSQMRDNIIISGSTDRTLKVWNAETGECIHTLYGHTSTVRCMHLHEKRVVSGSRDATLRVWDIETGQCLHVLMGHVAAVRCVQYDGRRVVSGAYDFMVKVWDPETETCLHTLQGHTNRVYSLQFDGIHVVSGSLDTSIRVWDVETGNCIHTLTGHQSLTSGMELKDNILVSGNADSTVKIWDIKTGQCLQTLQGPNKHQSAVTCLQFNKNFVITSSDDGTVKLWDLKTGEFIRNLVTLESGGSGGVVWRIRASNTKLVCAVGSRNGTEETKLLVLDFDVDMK
# TEAD-YAP block: TEAD-YAP interaction inhibition | HEK-TIYL cells, TEAD-Gal4/YAP UAS-luciferase luminescence | inhibition, % at 9.12 µM | 1.4% of 640,000 active; in the data active means inhibition above about 32%
# MITF confirm: human MITF inhibition, confirmation; AlphaScreen MITF homodimerization, biotin/His-MITF beads; shares compounds with MITF primary; inhibition, % at 2.6 µM; AID 1259372; 16% of 4,700 active;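 active means inhibition above a cutoff derived from the DMSO control wells, cut at about 28% in these data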;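 further: inhibitors lower the bead chemiluminescence by keeping MITF from dimerizing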
# AS interf DR: AlphaScreen optical interference, dose response counter-screen | shares compounds with MITF primary | AlphaScreen optical interference counterscreen, cell-free | IC50, µM | 6% of 480 active | AID 1259373; call rule not given here
# AlphaScreen intf2: counter-screen: compounds optically interfering with AlphaScreen; 7.6% of 4,700 active; shares compounds with MITF primary; LysRS AlphaScreen counterscreen, signal interference, triplicate; AID 1259376; inhibition, % at 2.6 µM;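 active means inhibition above a cutoff derived from the DMSO control wells, cut at about 30% in these data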
# A number is an active result; n = inactive; x = no result given. The list is not random: actives were taken first. Their share in the collection is about 3.5%.
SMILES,MITF primary,GPR151 activ,FBW7 activator,TEAD-YAP block,MITF confirm,AlphaScreen intf2,others
CCOC(=O)N1CCC(NCCc2ccc(Cl)cc2Cl)CC1,n,n,n,n,x,x,
OC(COc1ccccc1)CN1CCOCC1 (stereo unspecified),n,n,n,n,x,x,
CCC12c3ccccc3C(c3ccccc31)C1C(=O)NC(=O)C12 (stereo unspecified),71.0,n,n,n,63.1,n,AS interf DR=n
OCCOc1ccc(CN2CCC(CO)(Cc3ccc(Cl)cc3)CC2)cc1,n,n,n,n,x,x,
COc1cccc(C(=O)N2CCN(Cc3ccccc3F)CC2)c1,57.8,n,n,n,n,n,
N#CC1=C(SCC(=O)Nc2ccccc2)N=C(N)C(c2nc(-c3ccccc3)cs2)C12CCCCC2 (stereo unspecified),n,n,n,n,x,x,
O=[N+]([O-])c1ccccc1S(=O)(=O)N1CCN(Cc2ccncc2)CC1,76,n,n,n,n,n,
COc1ccccc1COCC(O)CNCC1(N2CCCCC2)CCCCC1 (stereo unspecified),68.5,n,n,n,n,n,
COc1ccc(S(=O)(=O)N2CCCCC2C(=O)O)cc1 (stereo unspecified),68,n,n,n,n,n,
COc1cc(-c2[nH]nc3c2C(c2ccc4c(c2)OCO4)C(C#N)=C(N)O3)cc(OC)c1OC (stereo unspecified),66,n,n,n,n,n,
Cc1ccnc(NC(=O)COc2cc(C)ccc2C)c1,n,n,n,n,x,x,
COc1cc2cc(C#N)c(SCC(=O)N3CCOCC3)nc2cc1OC,n,n,n,n,x,x,
Cc1ccc(CN2CCN(C(=O)c3cccnc3)CC2)cc1,53.8,n,n,n,n,n,
CCCCNC(=O)c1ccc(CN(c2ccccc2)S(C)(=O)=O)cc1,92,n,n,n,n,n,
O=C(c1ccc2nc3ccccc3c(=O)n2c1)N1CCN(c2cccc(Cl)c2)CC1,n,n,n,n,x,x,
Cc1nc([N+](=O)[O-])cn1CC(=O)Nc1ccc(F)c(Cl)c1,53,n,n,n,n,n,
COc1ccccc1CN1CCN(Cc2ccc(OC)c(OC)c2)CC1,62,n,n,n,n,n,
CCc1ccc(/C=N/NC(=O)c2ccccn2)cc1,n,n,n,n,x,x,
CCCCC(=O)Nc1ccc(C(=O)Nc2ccc(C(=O)OCC)cc2)cc1,n,n,n,n,x,x,
Cc1cc(NC(=O)C(C)NCCCN(C)C)no1 (stereo unspecified),63.4,n,n,n,n,n,
O=C(NCCCn1ccnc1)c1ccc(OC2CCN(CCc3ccccc3)CC2)cc1,68.5,n,n,n,n,n,
CCN1CCN(CC(=O)NCc2ccc(F)cc2)CC1,79,n,n,n,n,n,
CCN1CCN(CCOc2ccccc2OCc2ccccc2)CC1,66.5,n,n,n,n,n,
O=C(NCc1ccccc1)N1CCN2C(=O)[C@H]3CCCN3C(=O)[C@H]2C1,76.3,n,n,n,68.5,n,AS interf DR=n
CCOc1ccc(C(=O)NC(=S)Nc2ccccc2C(=O)OC)cc1[N+](=O)[O-],n,n,n,n,x,x,
SMILES,MITF primary,GPR151 activ,FBW7 activator,TEAD-YAP block,MITF confirm,AlphaScreen intf2,others
CC(=O)Oc1ccc(-c2csc(Nc3cccc(O)c3)n2)cc1,n,n,n,n,x,x,
CCN(CC)C(=S)NC(=O)/C=C/c1ccco1,52,n,n,n,73,n,AS interf DR=n
O=C(Nc1ccc2oc(-c3cccc(Cl)c3Cl)nc2c1)c1cc([N+](=O)[O-])ccc1Cl,n,n,n,n,x,x,
O=C(Nc1ccc2c(c1)CN(C1CCSCC1)CC2)C1(c2ccccc2)CC1,n,n,n,n,x,x,
CC(=O)N/N=C(\C)CC(=O)Nc1ccc2c(c1)OCCO2,n,n,n,n,x,x,
CC(C)(C)C(=O)CN1C(=O)COc2ccccc21,67,n,n,n,n,n,
CCS(=O)(=O)N1CCN(Cc2cccc(Cl)c2)CC1,59.0,n,n,n,n,n,
CC1CCCC(NC(=O)C2N(CCC3=CCCCC3)C(=O)C3C(C(=O)Nc4cccc(Cl)c4)C4C=CC32O4)C1C (stereo unspecified),n,n,n,n,x,x,
COC(=O)c1ccccc1N1C(=O)c2cccc([N+](=O)[O-])c2C1=O,n,n,n,n,x,x,
CN1CCN(CCS(=O)(=O)OCC(F)(F)F)CC1,84,n,n,n,n,n,
C=CCNc1ncnc2c1cnn2-c1ccc(C)cc1C,n,n,n,n,x,x,
CCOc1ccccc1OCCOCCNCc1ccccc1,81.6,n,n,n,n,n,
Clc1cc(Cl)c(OCCCN2CCNCC2)c(Cl)c1,56.5,n,n,n,n,n,
CCOc1ccc(-c2[nH]nc3c2C(c2cccs2)C(C#N)=C(N)O3)cc1OC (stereo unspecified),n,n,n,n,x,x,
O=C1CCCN1C(=O)CN1CCCCC1,52.4,n,n,n,n,n,
COc1ccc(CC(=O)Nc2cc(Nc3ccccc3-c3ncccn3)c(C(F)(F)F)cn2)cc1,n,n,n,n,x,x,
C[C@H]1C(=O)N2CCN(C(=O)NCc3ccccc3)C[C@@H]2C(=O)N1C,76.0,n,n,n,73.0,n,AS interf DR=n
COc1ccc(C(=O)N2CCN(Cc3ccc(Cl)cc3)CC2)cc1OC,53,n,n,n,n,n,
CN(Cc1ccccc1)C(=O)CC1(c2ccccc2Cl)CC(=O)N(C)C1=O (stereo unspecified),n,n,n,n,x,x,
CN(Cc1ccccc1)C1CCN(Cc2ccccc2[N+](=O)[O-])CC1,59,n,n,n,n,n,
CC(=O)N1CCc2cc(Br)cc(S(=O)(=O)Nc3cccc(Cl)c3)c21,n,n,n,n,x,x,
CCn1c(CN2CCN(c3ccc(F)cc3)CC2)nc2c1c(=O)n(C)c(=O)n2C,n,n,n,n,x,x,
CC1CC(C)CN(S(=O)(=O)c2ccc(F)c(C(=O)NCc3ccc(Cl)c(Cl)c3)c2)C1 (stereo unspecified),n,n,n,n,x,x,
COc1cc(OC)c(OC)cc1CN1CCN(Cc2ccc(C)cc2C)CC1,70.0,n,n,n,n,n,
COc1cc(OC)c(CN2CCCC(O)C2)cc1Br (stereo unspecified),54,n,n,n,33,n,AS interf DR=n
SMILES,MITF primary,GPR151 activ,FBW7 activator,TEAD-YAP block,MITF confirm,AlphaScreen intf2,others
COc1ccc([C@@H](C)NC(=O)CCC2(Cc3ccc(C)cc3)CCC(=O)N2)cc1 (stereo partly specified),n,n,n,n,x,x,
COC(=O)c1ccc(NCN2C(=O)c3cccc([N+](=O)[O-])c3C2=O)cc1,n,n,n,n,x,x,
COc1cccc(C(=O)N2CCN(Cc3ccccc3Br)CC2)c1,64.9,n,n,n,n,n,
O=[N+]([O-])c1ccccc1S(=O)(=O)N1CCN(Cc2cccc(F)c2)CC1,56,n,n,n,n,n,
CCCc1cc(=O)oc2c(C)c(OCc3ccccc3Cl)ccc12,n,n,n,n,x,x,
CNc1nc(-c2ccc3c(c2)CCN3C(=O)C2CC2)c(C)s1,n,n,n,n,x,x,
COc1ccc(-c2nc3ccc(C(=O)NCCOc4ccccc4)cc3s2)cn1,n,n,n,n,x,x,
O=C(CC1OC(=O)C(Br)=C1Br)CC1OC(=O)C(Br)=C1Br (stereo unspecified),73.5,n,n,n,n,n,
CC1=NN(c2ccccc2)C(=O)C1C(c1ccccc1[N+](=O)[O-])C(C#N)C#N (stereo unspecified),52,n,n,n,n,n,
